This is an account of results in the supplement of paper PMC8699584.

± gives the standard deviation of the averaged measurements.

For this experiment, the system named is Mv4-11. Kind of experiment: cell viability relative to DMSO control (bortezomib = 0%); higher = less growth inhibition. The conditions noted are these: 10 nM; 72 h. In outline: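 Using 384-well plates, a set of 679 approved and investigational compounds was tested once at 10 nM against acute myeloid leukemia cells (1000 cells per well in 50 µL) over 72 h, with the whole screen done in duplicate. Viability readout relied on CellTiter-Glo luminescence measured on an EnVision reader. For each plate, linear regression mapped values between positive-control-treated cells at 0% and DMSO-treated cells at 100%.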
Regarding `CCS(=O)(=O)N1CC(CC#N)(n2cc(-c3ncnc4[nH]ccc34)cn2)C1` [Baricitinib†(Phosphate)], the cell viability came out at 115 ± 5.4%.

Turning to `Cc1ccc(C(=O)Nc2ccc(CN3CCN(C)CC3)c(C(F)(F)F)c2)cc1C#Cc1cnc2[nH]ncc2c1` [GZD824 Dimesylate], the cell viability is -9.27 ± 10%.

For the molecule `COc1cc2ccc(=O)oc2cc1O` [Scopoletin], the cell viability was 109.9 ± 0.78%.

With `CO[C@@H]1[C@H](N(C)C(=O)c2ccccc2)C[C@H]2O[C@]1(C)n1c3ccccc3c3c4c(c5c6ccccc6n2c5c31)C(=O)NC4` [PKC-412(Midostaurin)], the cell viability was 89 ± 22%.

Turning to `CN1C(=O)C(c2c[nH]c3ccccc23)=C(c2c[nH]c3ccccc23)C1=O` [Bisindolylmaleimide V], the cell viability was found to be 113 ± 9.1%.

Turning to `CCn1c(=O)c(-c2ccc(-c3cncs3)cc2Cl)cc2cnc(Nc3ccc(N4CCN(C)CC4)cc3)nc21`, the cell viability is 111 ± 10%.

Consider `CC(C)=CCC[C@](C)(O[C@@H]1O[C@H](CO[C@@H]2O[C@H](CO)[C@@H](O)[C@H](O)[C@H]2O)[C@@H](O)[C@H](O)[C@H]1O)[C@H]1CC[C@]2(C)[C@@H]1[C@H](O)C[C@@H]1[C@@]3(C)CC[C@H](O[C@@H]4O[C@H](CO)[C@@H](O)[C@H](O)[C@H]4O)C(C)(C)[C@@H]3CC[C@]12C` [Gypenoside XVII], for which the cell viability is 102 ± 7%.

With `COC(=O)c1ccc2c(c1)NC(=O)/C2=C(\Nc1ccc(N(C)C(=O)CN2CCN(C)CC2)cc1)c1ccccc1` [Nintedanib (BIBF 1120)], the cell viability came out at 113 ± 5.7%.

With `Oc1cccc(-c2nc(N3CCOCC3)c3oc4ncccc4c3n2)c1`, the cell viability turned out to be 104 ± 8.7%.

By cell viability is commonly meant a read-out of living cells in per cent, often relative to untreated cells.
